# Assay results taken from PubChem BioAssay AID2284386 (EPA ToxCast).
# Calls of active or inactive are those of the source. Rule for the calls: active = hit-call score of the fitted dose curve at least 0.9, where 1 is the maximum; inactive = score below 0.9.
# Molecular target: Peroxisome proliferator-activated receptor gamma (Homo sapiens) (UniProt P37231)
# Assay: ERF_FR_NR_COA_hPPARG: Eurofins (ERF) Nuclear Receptor (NR) Functional Coactivator Assay for human Peroxisome Proliferator-activated Receptor gamma (PPARg) Agonism, conducted at France lab site
# Description: ERF_FR_NR_COA_hPPARG is a biochemical, single-readout assay that uses extracted gene-proteins in a cell-free assay. Measurements were taken 2 hours after chemical dosing in a 384-well plate. See PPARgamma Human NHR Functional Agonist Coactivator Assay, Cerep.ERF_FR_NR_COA_hPPARG is an assay component calculated from the ERF_FR_NR_COA_hPPARG assay. It is designed to measure FRET using a type of binding reporter as detected by fluorescence intensity of Rosiglitazone with fluorimetry technology.Data from the assay component ERF_FR_NR_COA_hPPARG was analyzed at the assay endpoint, ERF_FR_NR_COA_hPPARG, in the positive analysis fitting direction relative to DMSO as the negative control and baseline of activity. Using a type of binding reporter, gain-of-signal activity can be used to understand changes in binding as they relate to gene PPARG. […]
# Test compound and/or vehicle is incubated with the 2 nM receptors and coactivator peptide for 180 minutes at room temperature. Determination of the amount of complex formed is read spectrofluorimetrically (excitation: 337 nm, emission: 520/490 nm). Test compound-induced increase fluorescence by 50 percent or more (>/=50%) relative to 1 uM GW1929 response indicates possible PPARgamma receptor agonist activity. […]
# Peroxisome proliferator-activated receptor gamma (Homo sapiens), sequence (P37231 whole entry, looked up): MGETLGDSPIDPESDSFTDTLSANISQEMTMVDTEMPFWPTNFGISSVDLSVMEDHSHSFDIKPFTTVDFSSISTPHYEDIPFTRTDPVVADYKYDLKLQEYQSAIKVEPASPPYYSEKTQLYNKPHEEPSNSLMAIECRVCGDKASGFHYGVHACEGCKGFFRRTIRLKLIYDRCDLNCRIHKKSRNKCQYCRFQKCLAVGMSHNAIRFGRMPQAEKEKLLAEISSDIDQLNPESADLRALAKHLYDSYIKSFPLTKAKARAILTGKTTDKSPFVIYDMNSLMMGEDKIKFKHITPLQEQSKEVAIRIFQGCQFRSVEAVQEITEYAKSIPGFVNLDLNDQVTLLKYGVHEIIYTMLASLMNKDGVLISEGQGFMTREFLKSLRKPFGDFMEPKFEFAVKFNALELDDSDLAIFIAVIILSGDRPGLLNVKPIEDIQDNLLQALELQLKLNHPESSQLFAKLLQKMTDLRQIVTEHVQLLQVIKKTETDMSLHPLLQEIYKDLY
smiles,measurement,value
O=S(=O)(O)C(F)(F)C(F)(F)C(F)(F)C(F)(F)C(F)(F)C(F)(F)C(F)(F)C(F)(F)F,outcome,inactive
